Reference: PubChem BioAssay (NCI)
This is part of a sample that, as a whole, favours compounds with a hit. Of some 79,000 tested, about 15% had one in any assay. Activity calls are given as the source filed them. No stated cut-off is given here; in the data, active means growth inhibition above about 70%; inactive means the rest.

Tests used:
[1] = NCI Yeast Anticancer Drug Screen. Data for the rad50 strain (AID 155);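 further: 0% = growth of vehicle-only cultures of the same strain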; conditions: S. cerevisiae rad50 strain growth inhibition, active compounds read high
Outline: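 DNA repair mutant yeast, compound exposure, growth read-out; inhibition is taken relative to vehicle.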

[2] = NCI Yeast Anticancer Drug Screen. Data for the mec2-1 strain (AID 157); conditions: S. cerevisiae mec2-1 strain, active compounds read high
Outline: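 Compounds were applied to mec2-1 yeast cells. Their growth was then compared with that of vehicle-treated cultures to give growth inhibition.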

[3] = NCI Yeast Anticancer Drug Screen. Data for the sgs1 mgt1 strain (AID 161);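 further: 0% = growth of cultures given vehicle only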; conditions: S. cerevisiae sgs1 mgt1 strain, active compounds read high
Outline: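 Compounds are added to genetically altered yeast, and growth is compared with cultures given vehicle alone to give percent inhibition.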

[4] = NCI Yeast Anticancer Drug Screen. Data for the cln2 rad14 strain (AID 165);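 further: 0% = growth equal to vehicle treated cultures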; conditions: S. cerevisiae cln2 rad14 strain, active compounds read high
Outline: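 Strain: cln2 rad14 yeast, altered in cell cycle control and DNA damage repair. Read-out: growth inhibition vs vehicle.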

[5] = NCI Yeast Anticancer Drug Screen. Data for the bub3 strain (AID 167); conditions: S. cerevisiae bub3 mutant strain, active compounds read high
Outline: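 In this screen, a yeast mutant lacking normal mitotic checkpoint function is challenged with compound. Relative growth versus vehicle gives the inhibition value.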

[6] = NCI Yeast Anticancer Drug Screen. Data for the mlh1 rad18 strain (AID 175); conditions: S. cerevisiae mlh1 rad18 strain growth inhibition, active compounds read high
Outline: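 A repair-deficient yeast strain is exposed to test compound, and growth is scored relative to vehicle-treated controls.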

[7] = at 5.0 µM (retest, dose inferred, filed as 0.5)
[8] = at 50.0 µM (retest, dose inferred, filed as 5.0)

Measured: growth inhibition

CCOC(=O)C(=O)N1C(C)=C(C(=O)OCC)CC(C(=O)OCC)=C1C
inactive: [1]; [7] 35% | [1]; [8] 44% | [1]; at 50.0 µM -24.6% | [2]; [7] 18% | [2]; [8] 19% | [2]; at 50.0 µM -26.2% | [3]; [7] 30% | [3]; [8] 32% | [3]; at 50.0 µM -17.8% | [4]; [7] 29% | [4]; [8] 18% | [4]; at 50.0 µM -34% | [5]; [7] 27% | [5]; [8] 25% | [5]; at 50.0 µM -8.45% | [6]; [7] 32% | [6]; [8] 31% | [6]; at 50.0 µM -44.1%

CCCCCCCCCCCCCCCC[N+](C)(C)CC(=O)O
inactive: [1]; [7] 6% | [1]; at 50.0 µM -12.2% | [2]; [7] 7% | [2]; at 50.0 µM 1.2% | [3]; [7] 19% | [3]; at 50.0 µM -1.4% | [4]; [7] 2% | [5]; [7] 0% | [6]; [7] 5% | [6]; at 50.0 µM 7.85%
active: [1]; [8] 92% | [2]; [8] 98% | [3]; [8] 97% | [4]; [8] 94% | [4]; at 50.0 µM 88.4% | [5]; [8] 96% | [5]; at 50.0 µM 99% | [6]; [8] 97%

Cc1nc(Nc2ccc(Cl)cc2)sc1C(=O)NNC(=S)NN
inactive: [1]; [7] 25% | [2]; [7] -9% | [2]; [8] 64% | [3]; [7] -3% | [4]; [7] 8% | [4]; [8] 65% | [5]; [7] -5% | [6]; [7] -30%
active: [1]; [8] 75% | [1]; at 50.0 µM 91.5% | [2]; at 50.0 µM 88% | [3]; [8] 77% | [3]; at 50.0 µM 91.8% | [4]; at 50.0 µM 91.6% | [5]; [8] 93% | [5]; at 50.0 µM 88.3% | [6]; [8] 82% | [6]; at 50.0 µM 88.5%

C=CCCCCn1c2ccccc2c2c(C)c3c[n+](C)ccc3c(C)c21
active: [1]; [7] 99% | [1]; [8] 99% | [1]; at 50.0 µM 89.7% | [2]; [7] 99% | [2]; [8] 99% | [2]; at 50.0 µM 91.8% | [3]; [7] 97% | [3]; [8] 97% | [3]; at 50.0 µM 90.3% | [4]; [7] 100% | [4]; [8] 100% | [4]; at 50.0 µM 90.7% | [5]; [7] 98% | [5]; [8] 98% | [5]; at 50.0 µM 91.4% | [6]; [7] 98% | [6]; [8] 98% | [6]; at 50.0 µM 88.8%

NC(=O)SCC(=O)Nc1ccccc1
inactive: [1]; [7] 5% | [2]; [7] -1% | [2]; at 50.0 µM 67.9% | [3]; [7] 1% | [4]; [7] 5% | [5]; [7] 3% | [6]; [7] 3%
active: [1]; [8] 82% | [1]; at 50.0 µM 86.5% | [2]; [8] 83% | [3]; [8] 82% | [3]; at 50.0 µM 87.8% | [4]; [8] 81% | [4]; at 50.0 µM 80% | [5]; [8] 83% | [5]; at 50.0 µM 83.6% | [6]; [8] 87% | [6]; at 50.0 µM 87.2%

COc1ccc(CN2COc3c(cc(Cl)c4cccnc34)C2)cc1
inactive: [1]; [7] 6% | [2]; [7] -2% | [3]; [7] 1% | [4]; [7] 4% | [5]; [7] -2% | [6]; [7] 8%
active: [1]; [8] 98% | [1]; at 50.0 µM 99.5% | [2]; [8] 91% | [2]; at 50.0 µM 99.6% | [3]; [8] 98% | [3]; at 50.0 µM 99.7% | [4]; [8] 99% | [4]; at 50.0 µM 99.2% | [5]; [8] 99% | [5]; at 50.0 µM 99.4% | [6]; [8] 99% | [6]; at 50.0 µM 99.5%

CN(C)C(=S)SN(C)C(=O)Nc1ccccc1
inactive: [1]; [7] -5% | [2]; [7] -7% | [3]; [7] -6% | [4]; [7] -13% | [4]; at 50.0 µM -9% | [5]; [7] -4% | [6]; [7] -3%
active: [1]; [8] 96% | [1]; at 50.0 µM 70.3% | [2]; [8] 96% | [2]; at 50.0 µM 73% | [3]; [8] 96% | [3]; at 50.0 µM 94% | [4]; [8] 95% | [5]; [8] 95% | [5]; at 50.0 µM 92.2% | [6]; [8] 96% | [6]; at 50.0 µM 86.1%

COc1cc(OC)c(OC)cc1/C=C\c1nccc2ccccc12
inactive: [1]; [7] 1% | [1]; [8] 51% | [2]; [7] -3% | [2]; [8] 12% | [3]; [7] -4% | [3]; [8] 23% | [4]; [7] 4% | [4]; [8] 0% | [4]; at 50.0 µM 65.4% | [5]; [7] -6% | [5]; [8] -6% | [6]; [7] -3% | [6]; [8] 12%
active: [1]; at 50.0 µM 92.9% | [2]; at 50.0 µM 92.5% | [3]; at 50.0 µM 93.7% | [5]; at 50.0 µM 91.3% | [6]; at 50.0 µM 94.2%

Cc1cc(Br)cc(C)c1NC(=O)C(=O)C(C(=O)c1ccc2ccccc2c1)C1OC(=O)c2ccccc21 (configuration not stated)
active: [4]; at 50.0 µM 70%
inactive: [1]; [7] 4% | [1]; [8] 38% | [1]; at 50.0 µM 12.5% | [2]; [7] 4% | [2]; [8] 19% | [2]; at 50.0 µM 14.3% | [3]; [7] 10% | [3]; [8] 11% | [3]; at 50.0 µM 27.7% | [4]; [7] 1% | [4]; [8] -14% | [5]; [7] 5% | [5]; [8] 23% | [5]; at 50.0 µM 31.5% | [6]; [7] 4% | [6]; [8] 19% | [6]; at 50.0 µM 31.8%
